# According to PubChem BioAssay (NCI):
# The panel holds about 83,000 compounds, 20% with a hit somewhere; the sample as a whole holds those more often.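 The endpoint reported here, percent growth, reads 100 for growth as untreated, 0 for no net growth and -100 for all cells dead.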 Values without a mark were called inactive. Calls of active or inactive are those of the source. Rule for the calls: active = growth percent below 10; inactive = the rest.
# Test system: HL-60(TB) leukemia
# Experiment: NCI-60 one-dose screen, 48 h (100 = growth as untreated, 0 = no growth, -100 = all killed)
# Details: 10 µM unless noted
row,SMILES,growth
1,COc1ccc(NC(=O)N/N=C/c2c[nH]c3ccccc23)cc1,1.79% (active)
2,COC(=O)c1c(C(=O)OC)c2ccc3c4ccccc4ccc3n2c1C(=O)OC,111%
3,COc1ccc(-c2cc(C(=O)N=Nc3c(O)[nH]c4ccccc34)c3ccccc3n2)cc1,56.2%
4,CC1=NN(C2=NC(=O)C(CC(=O)Nc3ccccc3C(F)(F)F)S2)C(c2ccc(N(C)C)cc2)C1 (stereo not given),10.7%
5,N#CCc1nnc(NC(=O)c2ccc(-n3c(=O)[nH]c4ccccc4c3=O)cc2)s1,86%
6,COc1cc(-c2ccc3ncnc(N4CCc5ccc(Cl)cc54)c3c2)cnc1Cl,-8.13% (active)
7,COc1c(F)ccc(C(=O)Nc2ccc3nc(NC(=O)C4CCCN(S(=O)(=O)c5ccc(Cl)cc5)C4)sc3c2)c1F (stereo not given),83.4%
8,Cc1cn(-c2cc(NC(=O)c3ccc(C)c(-n4cc(-c5cnc6cccnn56)nn4)c3)cc(C(F)(F)F)c2)cn1,24.9%
9,S=C(Nc1ccc(OCc2nc3ccccc3[nH]2)cc1)NC1CCCCC1,103%
10,COc1cccc(NC(=O)c2ccc(NC(=O)CCl)s2)c1,-28.2% (active)
11,COc1cc(C2CC(c3ccc(S(=O)(=O)NCCNc4nc(Nc5ccc(F)cc5)nc(N(C)C)n4)cc3)=Nc3c(N)nc(N)nc3N2)cc(OC)c1OC (stereo not given),80.3%
12,Cn1cc(Nc2ncnc(-c3ccc(N4CCCC4)c(C#N)c3)n2)cn1,49.1%
13,CC1=C(C(=O)c2ccccc2)C(c2cccc3ccccc23)n2c(nc3ccccc32)N1 (stereo not given),58.6%
14,CC(C)C1=C[C@@]23CC[C@@H]4[C@](C)(CCC[C@]4(C)C(=O)NCc4ccccc4)[C@H]2C[C@@H]1[C@H]1C(=O)CCC(=O)[C@H]13,53.5%
15,O=C1/C(=C/C=C/c2ccco2)SC(=S)N1CC(=S)C1C=CS(=O)(=O)C1 (stereo not given),59.4%
16,Cc1ccn2c(C(=O)c3ccccc3)cc(-c3cc(-c4ccc(N(C)C)cc4)c(C#N)c(N)n3)c2c1,95.1%
17,CC12CC[C@@H]3[C@]4(C)COC(c5cn[nH]c5-c5ccc(Cl)cc5)O[C@@H]4CC[C@@]3(C)[C@@H]1CC(C1=CCOC1=O)O2 (stereo not given in full),3.37% (active)
18,CN(C)c1nc(NCCNS(=O)(=O)c2ccc(C(=O)/C=C/c3ccc(C(F)(F)F)cc3)cc2)nc(Nc2ccc(F)cc2)n1,-21.8% (active)
19,O=C1CCC(N2C(=O)c3cccc(NCCOCCOCCOCCC(=O)NCCCC(=O)NC(c4ccc5c(c4)OCO5)c4cc(Cl)c5cccnc5c4O)c3C2=O)C(=O)C1 (stereo not given),-14.1% (active)
20,CC(=O)Nc1ccc(-c2cn(-c3cccc(C(=O)Nc4ccc(Cl)c(C(F)(F)F)c4)c3)nn2)cn1,35%

row,SMILES,growth
1,COc1ccc(-c2cc(-c3cc(C(=O)c4ccc(Br)cc4)n4ccc(C)cc34)nc(N)c2C#N)cc1,96.6%
2,Cc1ccc2c(c1)/C(=C/C(=O)c1cc3ccccc3oc1=O)C(=O)N2,53%
3,COc1ccc(-c2cc(C(=O)N=Nc3c(O)[nH]c4ccc(F)cc34)c3ccccc3n2)cc1,51.6%
4,CCn1c(SCC(=O)Nc2ccc(-c3nc4ccccc4[nH]3)cc2)nc2ccccc2c1=O,0.454% (active)
5,CN(C)c1ccnc(NCCCSC(c2ccccc2)(c2ccccc2)c2ccccc2)c1,-59% (active)
6,CCOc1ccc(C(=O)NC(=S)Nc2ccc(S(N)(=O)=O)cc2)cc1,103% [100 µM]
7,CN(C)CCCNC(=S)Nc1ccc(/C=C/c2ccc(Cl)cc2)cc1,-22.4% (active)
8,Cc1cc2nc3c4ccccc4n(CCO)c3nc2cc1C,101%
9,COc1ccc(-c2c(Nn3cnnn3)no[n+]2[O-])cc1,38.8%
10,O=c1oc2ccc(-c3ccc(F)cc3F)cc2c(=O)n1-c1ccc(F)cc1,-40.6% (active)
11,CC1(c2ccccc2)NC(=O)N(CC(=O)Nc2ccc(C(=O)/C=C/c3ccc(Cl)cc3)cc2)C1=O (stereo not given),-27.7% (active)
12,O=C(CSc1nnc(-c2ccc(-c3nc4ccccc4[nH]3)cc2)o1)Nc1ccc(Cl)cc1,37.6%
13,Cc1nc(Nc2ccccn2)sc1C(=O)CC(SCC(=O)Nc1ccc(Cl)cc1)c1ccccc1F (stereo not given),14%
14,CCCCSc1nc(NCCc2c[nH]c3ccccc23)c(C#N)c(-c2ccc(F)cc2)n1,53.8%
15,CCOC(=O)c1c(CSc2ccccc2)n(C)c2cc(CN(C)C)c(O)c(CN(C)C)c12,52.2%
16,C=CC(=O)Nc1ccc(C)c(Oc2ccc(Cl)cc2)c1,54%
17,CCOC(=O)/C(F)=C/C1CC1C(c1ccccc1)c1ccccc1 (stereo not given),-7.32% (active)
18,O=C1Nc2cc(Cl)ccc2/C1=C/c1cccc(OCc2ccccc2)c1,-25.3% (active)
19,O=c1c(-c2nc(-c3ccccc3)c(-c3ccccc3)[nH]2)coc2ccc(F)cc12,54.3%
20,CN1C(=O)N(C)C2SC(N/N=C/C=C/c3ccccc3)=NC21 (stereo not given),30.4%
